Bioassay records as filed in PubChem BioAssay.
CtBP-E1A inh: blocks the CtBP interaction with E1A; AlphaScreen GST-E1A/His-CtBP binding, 1536-well; stronger effect = lower value; activity change, % (concentration not given with the values); 0.49% of 340,000 active; AID 651724; in the data active = activity change below about -65%; inconclusive = mostly about -30% to -63%; also: % is scaled to controls: 0 for no effect and ±100 for the full control effect
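Protein mix (5X: 125 nM each GST-E1A, His-CtBP) was incubated with pinned compound 2 h at 37 deg C in dark, in 50 mM Tris pH 8.0 buffer with 300 mM NaCl. Glutathione donor and nickel acceptor beads followed; AlphaScreen signal read after 1 h.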
HP1b chromo inh: blocks HP1-beta chromodomain binding to methylated histone tails; Potency, µM (series often up to 114 µM), for the others: at the top dose activity change, negative = inhibition, usual class: inhibitors; 0.56% of 390,000 active; P83916; AlphaScreen HP1-beta / biotin-H3K9me3 peptide binding; also: potency is read from the fitted curve at half-maximal effect; nearly all actives have a fitted effect of over 70% in size
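AlphaScreen: HP1-beta (50 nM) preformed 30 min with biotin-H3(1-18)K9me3 peptide (50 nM) in PBS pH 7.4, 0.01% Tween-20. Compound added for 30 min at RT, then streptavidin donor/nickel chelate acceptor beads (10 ug/mL) for 30 min.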
JMJD2A Tudor inh: JMJD2A Tudor domain (human) inhibition. 4.4% of 390,000 active. O75164. Potency, µM (top dose mostly 114 µM), for the others: at the top dose activity change, negative = inhibition, most hits filed as inhibitors. AlphaScreen JMJD2A-Tudor / H3K4me3 peptide binding; also: potency is read from the fitted curve at half-maximal effect; % is scaled to controls: 0 for no effect and ±100 for the full control effect; nearly all actives have a fitted effect of over 50% in size
BAZ2B block: blocks human BAZ2B. Q9UIF8. Potency, µM (top dose mostly 114 µM), inactives show top-dose activity change, negative = inhibition, usual class: inhibitors. 4.4% of 360,000 active. AlphaScreen BAZ2B-H3K14Ac peptide displacement; also: potency is read from the fitted curve at half-maximal effect; % is scaled to controls: 0 for no effect and ±100 for the full control effect; nearly all actives have a fitted effect of over 60% in size
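Protein-peptide AlphaScreen: BAZ2B 50 nM, b-H3K14Ac 50 nM, 1x PBS pH 7.4 + 0.01% Tween-20. Preincubation 30 min RT; cpd 30 min RT (top 110 uM); beads 20 min RT, light-protected.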
G9a block: inhibitors of human histone lysine methyltransferase G9a | AID 504332 | G9a H3K9 monomethylation, AlphaScreen, 2 h | 8.8% of 350,000 active | Potency, µM (highest dose often 102 µM), without a hit: at the top dose activity, negative = inhibition, usual class: inhibitors | Q96KQ7; also: potency is read from the fitted curve at half-maximal effect; % is scaled to controls: 0 for no effect and ±100 for the full control effect; nearly all actives have a fitted effect of over 75% in size
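Signal arises when biotinylated H3K9 peptide, once monomethylated, bridges streptavidin donor and antibody-captured acceptor beads. Enzyme at 20 nM was preincubated 15 min with test compounds; peptide 500 nM and SAM 20 uM then reacted for 2 h.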
Six1-Eya2 inh: Six1/Eya2 interaction inhibition | Q15475+O00167 | AlphaScreen GST-Six1/His-Eya2 binding, biochemical; stronger effect = lower value | activity change, % (no concentration beside the values) | 0.56% of 360,000 active | AID 651725; in the data active = activity change below about -65%; inconclusive = mostly about -30% to -63%; also: % is scaled to controls: 0 for no effect and ±100 for the full control effect
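Compounds are tested against tagged Six1 and Eya2 proteins bridged by glutathione donor and nickel acceptor beads; after a one-hour incubation at 37 °C without light, AlphaScreen emission is recorded.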
* marks the source's active call; other numbers are inactive results; ? = inconclusive; · = not tested or not shown; ! = not confirmed by another sample; [ ] = dose if it differs, or a comment. Hits are enriched below; roughly 10% of the tested compounds scored in any of these assays. Unless noted, calls follow the shape of the dose curve; as a rule, active = well fitted inhibition curve with a large enough effect; inconclusive = small, poorly fitted or top-dose-only effect; inactive = no such curve, though single readings can be large or run the other way.

SMILES | CtBP-E1A inh | HP1b chromo inh | JMJD2A Tudor inh | BAZ2B block | G9a block | Six1-Eya2 inh
CCn1ccnc1C(O)c1ccc(N(C)C)cc1 (centres undefined) | 2 | -5% | ? | ? | 32µM* | -2
CCOc1ccccc1Nc1nc(-c2sc(C)nc2C)cs1 | 20 | 6% | ? | ? | ? | 6
COc1ccc(C2NC(=S)NC3=C2CCc2cc(OC)ccc23)cc1 (centres undefined) | -12 | -20% | ? | ? | 40µM* | -11
COc1ccccc1-c1nnc(SC(C(=O)c2c[nH]c3ccccc23)c2ccccc2)n1C (centres undefined) | · | 37% | ? | -6% | 79µM* | -16
COc1ccccc1/C=C1\SC(=S)N(CCC(=O)Nc2cccc(O)c2)C1=O | -19 | 8% | ? | ? | ? | -16
CC(=O)c1cccc(-n2c(CCC(=O)O)ccc2-c2ccccc2)c1 | 0 | 16% | -19% | -24% | 40µM* | -3
CCc1ccc(OCC(=O)c2c(O)c3ccccc3oc2=O)cc1 | -18 | 27% | -11% | ? | 45µM* | 4
CCN(C[C@H]1N[C@@](CC)(C(=O)OC)[C@H]2C(=O)N(C)C(=O)[C@@H]12)C(=O)Nc1ccccc1 | 6 | 48% | -15% | · | · | 3
Clc1c(-c2nnc3n2CCC3)sc2ccccc12 | -12 | 24% | -3% | -4% | 3%[59 µM] | -4
CCC(=O)OC1=C(C(C)=O)N(Cc2ccccc2)S(=O)(=O)c2ccccc21 | · | 28% | 50µM* | -30% | ? | ·
c1ccc(CSc2nnc(Cc3ccccc3)o2)cc1 | 5 | 46% | 79µM* | 56% | ? | 47
COc1cc(/C=C2\CC(C(C)(C)C)C/C(=C\c3cc(OC)c(OC)c(OC)c3)C2=O)cc(OC)c1OC (centres undefined) | 3 | ? | ? | ? | -31%[2.33 µM] | -12
N#Cc1c2c(c(=S)n(-c3ccccc3)c1N)CCCC2 | -11 | 1% | -21% | ? | 8.9µM* | -7
COc1ccccc1NCC(=O)N/N=C(\C)c1ccc(Br)s1 | -10 | 21% | -12% | -4% | ? | 6
CC(C)NCC(O)COc1ccc(CCOCC2CC2)cc1 (centres undefined) | 5 | 17% | -14% | -1% | 35µM*! | 0
Nc1nc(NCc2ccc(Cl)cc2)c2[nH]cnc2n1 | · | 11% | -27% | · | · | ·
Cc1c(Cl)cccc1NC(=O)CCC(=O)N/N=C/c1ccc[nH]1 | -7 | 2% | -29% | 5% | 18µM* | -2
O=C1[C@@H]2Cc3c([nH]c4ccccc34)C(c3ccccc3)N2C(=O)CN1C1CCN(Cc2ccccc2)CC1 (some centres undefined) | -29 | -5% | ? | 32µM* | 79µM* | -7
CCN(CC)c1ccc(C(=O)NCc2ccc3c(c2)CCN3C(C)=O)cc1 | · | 33% | -27% | -17% | -28%[59 µM] | ·
CC/C(=C/c1sc2ccc(C)cc2[n+]1CCO)SC | -6 | 61% | ? | ? | · | -2
CC(C)(C)c1ccc(-c2nc(SCCCOc3ccccc3)n3[nH]c(=O)cc3n2)cc1 | · | -21% | 50µM* | 50µM* | 5%[59 µM] | ·
CCc1ccccc1OCCCCCNCCO | 1 | 49% | -12% | 2% | 24%[12.7 µM] | -2
COc1cc(/C=C/c2cccc[n+]2C)ccc1OCC(=O)Nc1ccccc1 | -1 | 9% | -10% | -15% | 45µM* | 7
CC1CC(OC(=O)C(O)c2ccccc2)CC(C)(C)C1 (centres undefined) | · | · | · | · | 38%[59 µM] | ·
CCOC(=O)c1c(C)[nH]c(C(=O)N/N=C/c2ccc(OC)c(OC)c2)c1C | · | 36% | -7% | -16% | 42% | -1
CCOC(=O)[C@]12CCCC=C1N(Cc1ccc3c(c1)OCO3)C(=O)[C@H](CC(=O)N1CCCCC1)C2 | 1 | · | · | · | · | 3
Cc1ccc(NC(=O)CN2C(=O)N/C(=C/c3cc(C)n(-c4ccc(C(=O)O)cc4)c3C)C2=O)cc1 | -7 | -18% | 79µM* | 40µM* | 28µM* | -17
